The list is not random: actives were taken first. Their share in the collection is about 7.9%.
SW480 rereplic – inducers of DNA re-replication in SW480 colon cancer cells. Potency, µM (doses to about 46.1 µM), inactives show at the highest dose re-replication activation, hits mostly activators. AID 624297. 1.8% of 340,000 active. SW480 DNA re-replication, Hoechst DNA content imaging, 48 h; also: % of control where 0% means no effect; nearly all actives have a fitted effect of over 55% in size
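Quantitative HTS format with DMSO vehicle controls; 48 hr drug incubation at 37 C, then 40 min Hoechst staining and scanning imager measurement at 405 nm excitation.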
MCF10A rerep – DNA re-replication induction in MCF 10a cells. MCF 10A DNA re-replication, Hoechst nuclear intensity, 48 h. Potency, µM (top dose mostly 46.1 µM), for inactives: at the highest dose activity, positive = re-replication, hits mostly activators. 2.9% of 350,000 active; also: % of control where 0% means no effect; nearly all actives have a fitted effect of over 50% in size
HT1080-NT tox – kills 2HG-producing HT-1080-NT fibrosarcoma cells | HT-1080-NT fibrosarcoma viability, CellTiter-Glo ATP luminescence, 48 h | Potency, µM (top dose mostly 46.1 µM), without a hit: top-dose activity, negative = less viability, actives largely listed as cytotoxic | 1.6% of 360,000 active | AID 686970;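 also: NT is the 2HG producing partner of a matched IDH1 knockdown line; 0% = DMSO-treated cells and -100% = media-only wells without cells; nearly all actives have a fitted effect of over 55% in size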
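Viability of the 2HG-overproducing fibrosarcoma line after 48 hours of compound exposure at 37 degrees C was determined by luminescence with CellTiter-Glo, and concentration-effect curves were then fitted and categorized.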
KB-V1 MDR tox – kills drug-selected multidrug resistant KB-V1 cells; KB-V1 MDR cells viability, CellTiter-Glo, 72 h; Potency, µM (titrated, usually from 46.1 µM), actives largely listed as cytotoxic; 3.4% of 400,000 active; AID 1347076; also: % is scaled to controls: 0 for no effect and ±100 for the full control effect; nearly all actives have a fitted effect of over 60% in size
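KB-V1, DMEM (no phenol red) + 10% FBS; cpd pin-transferred, titration series; 72 h, 37 degrees C; CellTiter-Glo, luminescence. Data normalized, curve-fit.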
KB-3-1 tox – KB-3-1 parental cell cytotoxicity; KB-3-1 viability, CellTiter-Glo ATP luminescence, 72 h; Potency, µM (titrated, usually from 46.1 µM), actives largely listed as cytotoxic; 1.4% of 400,000 active; AID 1347075; also: % is scaled to controls: 0 for no effect and ±100 for the full control effect; nearly all actives have a fitted effect of over 60% in size
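Using CellTiter-Glo luminescence, growth of non-resistant KB-3-1 adenocarcinoma cells is assessed 72 h after pin-tool compound addition at 37 °C. Normalized responses across the concentration series yield fitted curves.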
HT1080 IDH1KD tx – kills HT-1080 cells with IDH1 knockdown; HT-1080 IDH1 knockdown viability, ATP luminescence, 48 h; Potency, µM (series often up to 46.1 µM), for the others: top-dose activity, negative = toxicity, most hits filed as cytotoxic; 2% of 360,000 active;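 also: 0% = DMSO wells and -100% = cell-free medium wells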
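Knockdown cells (IDH1KD HT-1080) received compounds 2 h after plating at 750 cells/well and were kept 48 h at 37 °C in 5% FBS RPMI. A CellTiter-Glo luminescence read gave % activity for curve fitting.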
* = called active by the depositor; i = inactive; ? = inconclusive; . = no result given. Calls follow the shape of the dose curve; as a rule, active = well fitted curve in the direction sought with a large enough effect; inconclusive = small, poorly fitted or top-dose-only effect, or another doubt; inactive = no such curve, though single readings can be large; an effect the other way counts as inactive or inconclusive. Potency is read from the fitted curve at half-maximal effect.

SMILES	SW480 rereplic	MCF10A rerep	HT1080-NT tox	KB-V1 MDR tox	KB-3-1 tox	HT1080 IDH1KD tx
CC1(C)C(=O)Nc2ccccc2N1C(=O)COC(=O)c1cccc(O)c1	?	6%	3%	i	i	6%
N#CC1=C(SCC(=O)Nc2ccccc2)NC(=O)CC1c1ccco1 (configuration not stated)	-1%	-3%	14µM*	15µM*	?	?
COc1ccc(NC(=O)c2oc3ccccc3c2NC(=O)COc2ccccc2OC)c(OC)c1	2%	-5%	18%	i	i	0%
COc1ccc(Nc2nc(N)c(C(=O)c3ccc(F)cc3)s2)cc1	4.1µM*	2.6µM*	?	1.3µM*	?	1.8µM*
Cc1nc(NC(=O)c2ccco2)sc1C(=O)Nc1ccc(Br)cc1	1%	23µM*	.	i	?	.
CN(C)/C=C/C1=CC(=O)CC(C)(C)C1	?	?	-29%	i	i	21µM*
CCOc1ccc(C(NC(=O)CC)c2c(O)ccc3ccccc23)cc1 (configuration not stated)	9.2µM*	?	?	i	?	?
N#CCn1cc(/C=N/NC(=O)c2cc3c(ccc4ccccc43)o2)c2ccccc21	?	?	?	i	?	9.2µM*
COc1cc(/C=C2\CC(C(C)(C)C)C/C(=C\c3cc(OC)c(OC)c(OC)c3)C2=O)cc(OC)c1OC (configuration not stated)	7.3µM*	3.3µM*	12µM*	i	8.2µM*	5.8µM*
COc1ccc2oc(-c3ccncc3)cc(=O)c2c1	-10%	-42%	-4%	3.7µM*	?	-14%
CCCOc1ccc(/C=N/Nc2cc(N3CCOCC3)ncn2)c(O)c1	?	15%	?	i	12µM*	3.7µM*
CCOC(=O)C(CCCCC(NC(C)=O)(C(=O)OCC)C(=O)OCC)(NC(C)=O)C(=O)OCC	-14%	-1%	21%	i	i	16%
O=C(Nc1cccc(NC(=O)c2ccc(-c3cccc(Br)c3)o2)c1)c1ccco1	?	21%	-44%	23µM*	i	?
COc1ccc(OC)c(C(=O)Cn2nnc3ccccc3c2=O)c1	2%	-1%	13%	i	i	1%
COC(=O)c1c(-c2ccccc2OC)sc2ccc(OC)cc12	11%	0%	-7%	i	i	7%
Cc1ccc(N(C(=O)CNC(=O)c2ccco2)C(C(=O)NC2CCCCC2)c2cccnc2)cc1C (configuration not stated)	-8%	-8%	8%	i	i	3%
O=C(NCCCN1CCC(Cc2ccccc2)CC1)C1CC(=O)N(C2CCCCCC2)C1 (configuration not stated)	15%	10%	2%	i	i	-7%
Cc1ccccc1NCC(=O)N/N=C\c1ccc2c(c1)OCO2	-10%	-4%	-4%	i	i	-10%
COC(=O)c1ccc(C(=O)OC)c(NC(=S)N2CCN(c3ccccc3)CC2)c1	?	1%	-3%	?	i	-11%
CCCCCCc1cc2cc(C(=O)Nc3ccccc3OC)c(=O)oc2cc1O	?	0.65µM*	6%	?	?	2%
COC(=O)[C@H](C)NC(=O)Nc1cc(OC)ccc1OC	1%	7%	12%	i	i	5%
COc1ccc(NC(=O)Nc2cccc([N+](=O)[O-])c2)cc1Cl	-1%	?	-1%	15µM*	i	-5%

Assay outcomes deposited in PubChem by National Center for Advancing Translational Sciences (NCATS).
